This note sets out measurements from the supplement of paper PMC10338343.

± gives the standard deviation.
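Further: 1 nM active piRISC with 0.1 nM target library at 33 °C single turnover.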

For this assay, the system named is MILI (PIWIL2) piRISC loaded with piRNA #1 (26 nt). Kind of assay: pre-steady-state target cleavage rate (min^-1); guide: piRNA #1 5'p-UGAGGUAGUAGGUUGUAUAGUAUCCA; MIWI and MILI are mouse PIWI proteins and EfPiwi is from a freshwater sponge; tags in brackets are library labels; higher = faster piRNA-guided slicing of the target. To be noted: auxiliary factor: 500 nM mouse GTSF1. The method in brief: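 In HEPES–potassium acetate buffer at 33 °C, […] transcribed, DNA-blocked target RNA library was mixed with 1 nM active affinity-purified piRISC carrying one synthetic guide, with or without 500 nM GTSF1 partner protein, for 0–8 or 0–960 min. Uncleaved targets were sequenced and normalised to depth and to weakly complementary targets; three trials were pooled and k3 was capped at 0.0001 min^-1. The pre-steady-state cleavage rate followed from a burst-and-steady-state fit.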
Take GGAGACCUAUGUAUACAACGUACAACCUCA: the “pre-steady-state target cleavage rate” value is 0.00935 ± 0.0021.
In the case of GGAGACCUAUCUAUACUACCUACUACCUGA it was 0.0569 ± 0.013; in that of GGAGACCUUACUAUUCAACCAACUACCUCA, 0.00367 ± 0.0028; in that of GGAGACCUUAGUUUACAACCUACUACCUCA, 0.0381 ± 0.012.
To GGAGACCUUACUAUAGAAGCUACUACCUCA belongs 0.134 ± 0.015.
To GGAGACCAUACUUUACAUCCUACUACCUCA belongs 0.296 ± 0.029; to GGAGACCUAUGAUAUGUUCGUACUACCUGA, less than 0.0001; to GGAGACCUAUGAUAUGUUGCUACUCCUCA, less than 0.0001.
For the sequence GGAGACCUAUCUUUACAACCUACAACCUCA, the “pre-steady-state target cleavage rate” value worked out at 0.0745 ± 0.01.
GGAGACCUAUGAUAUGAACCUAGCUACCUCA: the “pre-steady-state target cleavage rate” value was less than 0.0001.
To GGAGACCUUACUAUACAACUUACUACCUCA belongs 0.0242 ± 0.0054; to GGAGACCUAUCUAUACAACCUACGUACCUCA, 0.0605 ± 0.012; to GGAGACCUAUGAUAUCCAACCUACUACCUCA, 0.0112 ± 0.0022.
In the case of GGAGACCUAUCUAUACAAGCUACUACCACA it was 0.278 ± 0.019; in that of GGAGACCUAACUUAUACAACCUACUACCUCA, 0.0771 ± 0.019.
To GGAGACCUAAGUAUACAACCAACUACCUCA belongs 0.00465 ± 0.0039; to GGAGACCUAACAAUACAAGCUACUACCUCA, 0.22 ± 0.029; to GGAGAGGAUACUAUUGAACCUACUACCUCA, 0.124 ± 0.011.
GGAGACCUAUGAUUACAAGCUACUACCUCA: the “pre-steady-state target cleavage rate” value was determined as 0.0262 ± 0.0067.
To GGAGACCUAUCUAUACAACCUACAUGCUCA belongs 0.068 ± 0.021.
Regarding GGAGACCUUACAAAACAACCUACUACCUCA, the “pre-steady-state target cleavage rate” value was 0.00897 ± 0.0036.
To GGAGACCUAUGUAUACAACCUACUACCUACA belongs 0.0588 ± 0.0083; to GGAGACCUAACUAGUACAACCUACUACCUCA, 0.0828 ± 0.019.
In the case of GGAGACCUUACUAAACAACCUAGUACCUCA it was 0.0259 ± 0.0068.
With “GGAGACCAUACUAUACAACGAUGAUGGAGA [g12:g23:cont:t1A]”, the “pre-steady-state target cleavage rate” value was less than 0.0001.
For GGAGACCUAAGUAUACAACCUAGUACCUCA, the “pre-steady-state target cleavage rate” value worked out at 0.0133 ± 0.0034.
To GGAGACCUAUGAUAUGAACCUACUACGCUCA belongs less than 0.0001; to GGAGACCUUACUAUACAACGAACUACCUCA, 0.00385 ± 0.0021; to GGAGACCUAUGAUUACUACCUACUUCCUCA, 0.00322 ± 0.0022.
GGAGACCUAUGAUAUGUACCUACUACCCUCA: the “pre-steady-state target cleavage rate” value is less than 0.0001.
Regarding GGAGACCUAUCUAAACAACCUUCUACCUCA, the “pre-steady-state target cleavage rate” value came to 0.00634 ± 0.0024.
GGAGAGGAAACUAUAGAACCUACUACCUCA: the “pre-steady-state target cleavage rate” value is 0.178 ± 0.018.
Turning to GGAGACCUAUGUAUACAAUCUACUACCUCA, the “pre-steady-state target cleavage rate” value came out at 0.0642 ± 0.011.
GGAGUGGAUACUAUACAACGUACUACGUCA: the “pre-steady-state target cleavage rate” value came to 0.0108 ± 0.0027.
To GGAGACCUAUCAAUACAACCUAGUACCUCA belongs 0.00718 ± 0.0036.
To GGAGACCUAUCUAUACAACCUACAUACCUCA belongs 0.113 ± 0.015; to GGAGUGGAAACAAUACAACCUACUACCUCA, 0.184 ± 0.018.
In the case of GGAGACCAUACUAUACUUCCUACUACCUCA it was 0.226 ± 0.021; in that of GGAGACCUAUGAUAUGAAGGAACUACCUCA, less than 0.0001.
In the case of GGAGACCUAUCUUUACAAGCUACUACCUCA, the “pre-steady-state target cleavage rate” value came out at 0.122 ± 0.01.
